Compound activity (PubChem)
CF NFkB inh: inhibitors of cystic fibrosis induced NF-kB. AID 588850. inhibition, % at 5 µM. 0.86% of 360,000 active. KKLEB NF-kB-GFP reporter, PAF-induced, GFP fluorescence overnight;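 active = at least 50% inhibition at 5 µM, scaled per plate between neutral and stimulator controls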;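 note: PAF is a Pseudomonas aeruginosa culture filtrate used as stimulus; plate controls were PAF-stimulated DMSO wells for no effect and unstimulated DMSO wells for full effect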
Shn3 3UTR inh: reduces Shn3 3'UTR luciferase signal in osteoblasts. inhibition, % at 12.5 µM. Clone20 osteoblast Shn3 3'UTR firefly luciferase, 24 h. 0.52% of 360,000 active. AID 588674;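 active = mean inhibition of at least 75% with every replicate also reaching 75%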;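 note: 0% = median of neutral control wells and 100% = pilot-screen positive control compound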
MITF TRPM1 inh: reduces MITF-dependent TRPM1 promoter luciferase signal | SK-MEL-5 TRPM1 promoter luciferase, 24 h | inhibition, % at 12.5 µM | 0.83% of 330,000 active | AID 488899;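 active = mean inhibition across replicates of 60% or more, whatever share of single replicates reaches that level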
HIF-2a inh: HIF-2a inhibition; 786-0 RCC cells HIF-2a reporter, luciferase luminescence, overnight; inhibition, % at 18.8 µM; 0.72% of 360,000 active; AID 624352;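 active = inhibition of the luminescence signal of 40% or more relative to plate controls, in a single-dose primary screen at 18.75 µM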
Peg3 prom inh: Peg3 promoter activity inhibition. HeLa PEG-Prom luciferase reporter, luminescence, overnight. inhibition, % at 20 µM. 1.7% of 360,000 active;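 active = inhibition of at least 50% at 20 µM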
KKLEB tox: counter-screen for CF NF-kB inhibitors: cytotoxicity. KKLEB CF airway cells viability, ATPlite luminescence, overnight; active compounds read low; cells stimulated with P. aeruginosa culture filtrate. 0.36% of 360,000 active. activity change (cytotoxicity), % at 5 µM;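 active = corrected activity change at or below -50% at 5 µM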
Numbers without * were called inactive; / = no result shown. Rows were chosen to be rich in hits. Some 2.8% of all compounds tested hit in one or more screens of this group.

SMILES	CF NFkB inh	Shn3 3UTR inh	MITF TRPM1 inh	HIF-2a inh	Peg3 prom inh	KKLEB tox
O=C(CCNc1ccc(Br)cc1)c1cccc([N+](=O)[O-])c1	11	6	12	-93	-68	-8
O=C(O)CCC(=O)N1CCc2cc(S(=O)(=O)NCc3ccc(Cl)cc3)ccc21	-7	-1	12	4	1	0
CCOc1ccc(NS(=O)(=O)c2cc(C(=O)NCCN3CCOCC3)ccc2C)cc1	-16	92*	-4	0	-2	-14
COc1cccc(NC(=O)COC(=O)C2CC2)c1	-21	-19	-6	-43	-38	5
Cc1ccc(S(=O)(=O)n2ccc3c(OCCOCCNCc4ccc(F)cc4)cccc32)cc1	30	77	32	25	96*	-34
O=Nc1c(O)n(Cc2cccc(C(F)(F)F)c2)c2ccccc12	51*	19	2	28	38	-16
COc1ccc(C(=O)NCCN2CCCC2)cc1	-10	-5	4	16	18	10
CCCC(C(=O)NC(C)(C)C)N(Cc1ccc(F)cc1)C(=O)c1snc(C(N)=O)c1N (configuration not stated)	-3	3	-2	18	97*	1
O=C(NCCCN1CCCC1)Nc1ccccc1[N+](=O)[O-]	-11	-6	6	17	19	-18
CCCn1ncc(CN2CCC(C(=O)Nc3cccc(-c4cccc(F)c4)c3)CC2)c1C	-8	33	-10	23	60*	-8
COc1cc(NC(=O)C2=C(N3CCOCC3)/C(=C\c3ccc(Br)cc3)CC2)cc(OC)c1OC	6	23	3	12	13	-4
CC1(C)C(=O)Nc2ccccc2N1C(=O)COC(=O)CNS(=O)(=O)c1ccc(F)c(F)c1F	-13	5	4	-2	9	-30
CSc1ccc(CN(C)C(=O)c2cc(=O)[nH]c3ccccc23)cc1	-7	2	-1	14	7	3
CC(CN1CCN(CCOCCO)CC1)CN1c2ccccc2Sc2ccc(Cl)cc21 (configuration not stated)	23	69	/	-35	101*	-6
O=C(O)c1cccc(N/N=C/c2cccnc2)c1	-8	-1	36	-21	58*	19
Cc1ccc(NC(=O)C2CCCO2)c(Br)c1 (configuration not stated)	-2	-27	-28	-81	-82	-2
CN(C)c1ccc(Sc2ccc3nc(N)nc(N)c3c2)cc1	24	80	/	-4	105*	-31
O=C1CN(C(=O)C2CCC(=O)N(CCc3ccc(Cl)cc3)C2)CCN1 (configuration not stated)	-5	-19	-10	0	22	9
C[C@]12CCC3C(CC[C@H]4CCCC[C@]34C)C1CC[C@@]2(O)CNCCO (some centres not stated)	12	12	-29	13	91*	3
O=C(CN(C1CCCCC1)S(=O)(=O)c1ccc(F)cc1)NCC1CCCO1 (configuration not stated)	91*	97*	86*	22	98*	-95*
CCN(CC)S(=O)(=O)c1ccc(N2CCOCC2)c(NC(=O)c2cc(-c3ccccn3)nc3ccccc23)c1	97*	19	5	-5	62*	-89*
CSc1nc2c(cnn2-c2ccc(C)c(C)c2)c(=O)[nH]1	5	-7	29	6	59*	-5
Cc1nc(Nc2nc(-c3ccccc3)cc(=O)[nH]2)nc2ccccc12	-154	-20	-1	-229	64*	0
N/C(=N\OC(=O)c1ccc2ccccc2c1)c1ccccn1	19	66	36	26	111*	-68*
CC(=O)C1=C(O)C(=O)N(c2ccccn2)C1c1ccccc1[N+](=O)[O-] (configuration not stated)	11	1	19	7	7	7
SMILES	CF NFkB inh	Shn3 3UTR inh	MITF TRPM1 inh	HIF-2a inh	Peg3 prom inh	KKLEB tox
CC(=O)OCC(=O)C1(O)CCC2C3CC(C)C4=CC(=O)C=CC4(C)C3=CCC21C (configuration not stated)	45	-6	-5	21	-1	5
O=C1S/C(=C\c2ccc(N3CCOCC3)o2)C(=O)N1Cc1c(F)cccc1Cl	5	96*	2	-1	8	-16
COc1ccc(C2c3[nH]c4ccccc4c3C[C@H]3C(=O)N(c4ccccc4C(=O)N4CCC[C@H]4C(=O)O)C(=O)N23)cc1 (some centres not stated)	16	-2	14	12	18	4
Cc1ccc2nc(SCC(=O)c3c(C)[nH]c4ccccc34)[nH]c2c1	0	-31	-8	-156	-51	-5
COc1ccc(NC(=O)c2ccc(-c3c(C)noc3C)c3ccoc23)cc1	-52	-38	/	-283	-221	10
Cc1nn(C)cc1C(=O)Nc1cc(Oc2ccc(Cl)cc2)cc([N+](=O)[O-])c1	18	0	-3	11	28	-19
